Assay results published in PubChem BioAssay (NCATS).
Values without a mark were called inactive. Results filed as inconclusive are left out. Calls of active or inactive are those of the source. Unless noted, the call rests on the fitted dose curve; in most records, active means well fitted curve in the direction sought with a large enough effect; inconclusive means small, poorly fitted or top-dose-only effect, or another doubt; inactive means no such curve, though single readings can be large; an effect the other way counts as inactive or inconclusive.

Tests used:
[1] = P-glycoprotein substrates identified in KB-8-5-11 adenocarcinoma cell line, qHTS therapeutic library screen (AID 1346987); further: nearly all actives have a fitted effect of over 65% in size; further: potency means the concentration at half of the fitted maximal effect
How it was run: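 KB-8-5-11: colchicine-selected sub-line of KB-3-1 over-expressing P-gp; assay medium lacked colchicine. 72 h drug exposure at 37 degree C, CellTiter-Glo.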

[2] = tested on: Zika virus NS2B-NS3 protease (linked construct); assay: Confirmatory screen NINDS AMC qHTS for Zika virus inhibitors (AID 1347152); further: nearly all actives have a fitted effect of over 70% in size; further: potency means the concentration at half of the fitted maximal effect
How it was run: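 Concentration-response confirmation used the NINDS linked protease (NS2B hydrophilic domain joined to NS3 protease domain), 1 nM, with a 15-min compound preincubation. Substrate, Nle-KRR-AMC at 10 microM, was read by UV fluorescence before and after 15 min.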

[3] = tested on: Zika virus NS2B-NS3 protease (unlinked complex); assay: Confirmatory screen GU AMC qHTS for Zika virus inhibitors (AID 1347153); conditions: Recombinant NS2B-NS3 protease, AMC substrate fluorescence;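 further: enzyme at 25 nM with substrate at 10 µM below its Km of 18.3 µM; potency means the concentration at half of the fitted maximal effect; nearly all actives have a fitted effect of over 70% in size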
How it was run: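 Fluorescence change (ex 340/em 450 nm) over 15 min, ~20% substrate conversion, normalized to no-inhibitor and no-enzyme controls, then Hill-fitted. Unlinked protease at 25 nM; AMC peptide 10 µM.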

Furin (Homo sapiens) = Furin (Homo sapiens) (UniProt P09958); assay: Furin counterscreen qHTS for Zika virus inhibitors (AID 1347149); further: nearly all actives have a fitted effect of over 70% in size; further: potency means the concentration at half of the fitted maximal effect
How it was run: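 Fluorogenic cleavage of BOC-RVRR-AMC (2 microM final, Km ~15 µM) was monitored (ex 340, em 450 nm) at 37C after 15 min RT preincubation of 5 nM furin with compounds in HEPES pH 7.0 buffer with CaCl2 and Triton X-100. Percent inhibition was fitted to a 4-parameter Hill curve.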

[4] = qHTS of pediatric cancer cell lines to identify multiple opportunities for drug repurposing: Primary screen for SJ-GBM2 cells (AID 1347091); conditions: SJ-GBM2 viability, CellTiter-Glo luminescence, 48 h; further: potency means the concentration at half of the fitted maximal effect
How it was run: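 Cell viability, CellTiter-Glo luminescence; 500-1,000 cells/well, 8- or 11-point titration, 48 h compound exposure at 37 degrees C, 5% CO2. Controls: DMSO neutral, bortezomib 2.3 µM final as positive.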

[5] = qHTS of pediatric cancer cell lines to identify multiple opportunities for drug repurposing: Primary screen for RD cells (AID 1347104); conditions: RD rhabdomyosarcoma viability, CellTiter-Glo luminescence, 48 h; further: potency means the concentration at half of the fitted maximal effect; nearly all actives have a fitted effect of over 55% in size
How it was run: (§1)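 Cells plated at 500-1,000/well in growth medium, compounds added after 5 h. MIPE tested at 11 points (from 0.78 nM), NPC at 8 points (from 0.59 nM). CellTiter-Glo luminescence after 48 h; concentration-response curves from primary screen.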

[6] = biological target: Atrial natriuretic peptide receptor 1 (Homo sapiens) (UniProt P16066); assay: Natriuretic polypeptide receptor (hNpr1) antagonism - Pilot screen (AID 1347049; calls by dose curve;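 further: agonist-evoked cGMP luminescence read 20 min after hNppA addition; series mostly up to about 58 µM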)
How it was run: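 Readout is cGMP-driven firefly luciferase luminescence in HEK293 cells carrying hNpr1 and a PDE5-domain GloSensor, read before and 20 min after 0.1 nM hNppA stimulation. Cells had 2% substrate reagent for 2 h and test compound for 30 min.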

[7] = biological target: Atrial natriuretic peptide receptor 2 (Homo sapiens) (UniProt P20594); assay: Natriuretic polypeptide receptor (hNpr2) antagonism - Pilot subtype selectivity assay (AID 1347050; calls by dose curve; further: potency means the concentration at half of the fitted maximal effect)
How it was run: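 Pilot selectivity screen against hNpr2: HEK293 cGMP-sensor cells are treated with LOPAC1280 compounds, then with hNppC peptide at 1 nM final. The cGMP-driven luminescence change over 20 min at room temperature is the read-out.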

[8] = biological target: T1, Tyrosine-protein phosphatase non-receptor type substrate 1 (Homo sapiens) + Leukocyte surface antigen CD47 (Homo sapiens) (UniProt P78324+Q08722); assay: CD47-SIRPalpha protein protein interaction - LANCE assay qHTS validation (AID 1347057; active means well fitted curve in the direction sought with a large enough effect in the signal ratio, with a control signal flat, not every such curve was filed as active; the % refers to the signal ratio; further: series mostly up to about 38 µM)
How it was run: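 First, His-tagged CD47 and Eu-labelled anti-His antibody met the compound for 30 min; next, site-specifically biotinylated SIRPalpha was added for 30 min; finally streptavidin-APC was added before reading the TR-FRET ratio.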

[9] = biological target: T1, Tyrosine-protein phosphatase non-receptor type substrate 1 (Homo sapiens) + Leukocyte surface antigen CD47 (Homo sapiens); assay: CD47-SIRPalpha protein protein interaction - HTRF assay qHTS validation (AID 1347058; active means well fitted curve in the direction sought with a large enough effect in the signal ratio, not every such curve was filed as active; the % refers to the signal ratio;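 further: recombinant soluble extracellular CD47 with His tag and biotinylated SIRPalpha domains; series mostly up to about 38 µM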)
How it was run: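 TR-FRET read (Ch1/Ch2 ratio) of soluble extracellular CD47 and Avi-biotinylated SIRPalpha domains in PBS pH 7.4 with 0.05% IGEPAL; 7-point compound titration. Sequential 30 min room-temperature steps; non-biotinylated SIRPalpha as control inhibitor.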

[10] = biological target: T1, Tyrosine-protein phosphatase non-receptor type substrate 1 (Homo sapiens) + Leukocyte surface antigen CD47 (Homo sapiens); assay: CD47-SIRPalpha protein protein interaction - Alpha assay qHTS validation (AID 1347059);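 further: bead proximity luminescence from CD47 binding SIRPalpha after compound preincubation with SIRPalpha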
How it was run: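 Binding is measured by AlphaScreen proximity: Ni-NTA acceptor beads capture His-CD47, streptavidin donor beads capture biotin-SIRPalpha. Each of three additions (SIRPalpha with compound, CD47, beads) incubates 30 min at room temperature protected from light.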

[11] = biological target: Parathyroid hormone/parathyroid hormone-related peptide receptor (Homo sapiens) (UniProt Q03431); assay: qHTS for PTHR1 Agonists: Optimization Screen against the NCGC LOPAC library (AID 1347079);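 further: GloSensor cAMP luminescence in HEK-293 GP2 cells expressing human PTHR1 with IBMX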
How it was run: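 Compounds were tested across a qHTS titration. PTHR1-expressing GP2 cells report cAMP rises via GloSensor luminescence after 1 hr compound exposure at 37C with IBMX present.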

[12] = qHTS of pediatric cancer cell lines to identify multiple opportunities for drug repurposing: Primary screen for Saos-2 cells (AID 1347097); conditions: Saos-2 viability, CellTiter-Glo ATP luminescence, 48 h; further: potency means the concentration at half of the fitted maximal effect; nearly all actives have a fitted effect of over 40% in size
How it was run: as §1

[13] = qHTS of pediatric cancer cell lines to identify multiple opportunities for drug repurposing: Primary screen for SK-N-SH cells (AID 1347098); conditions: SK-N-SH viability, CellTiter-Glo luminescence, 48 h; further: potency means the concentration at half of the fitted maximal effect; nearly all actives have a fitted effect of over 65% in size
How it was run: (§2)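 Cells (500-1,000/well) rested 5 h, then received compounds for 48 h; metabolically active cells were measured by CellTiter-Glo luminescence. Final concentrations spanned up to 46 µM (MIPE, 11-point) or 0.59 nM-46 µM (NPC, 8-point) in primary screens, 11-point in follow-ups.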

[14] = qHTS of pediatric cancer cell lines to identify multiple opportunities for drug repurposing: Primary screen for BT-12 cells (AID 1347101); conditions: BT-12 viability, CellTiter-Glo luminescence, 48 h; further: potency means the concentration at half of the fitted maximal effect; nearly all actives have a fitted effect of over 25% in size
How it was run: as §2

[15] = qHTS of pediatric cancer cell lines to identify multiple opportunities for drug repurposing: Primary screen for Rh18 cells (AID 1347102); conditions: Rh18 rhabdomyosarcoma viability, CellTiter-Glo luminescence, 48 h; further: potency means the concentration at half of the fitted maximal effect; nearly all actives have a fitted effect of over 65% in size
How it was run: as §2

[16] = qHTS of pediatric cancer cell lines to identify multiple opportunities for drug repurposing: Primary screen for OHS-50 cells (AID 1347103); conditions: OHS-50 osteosarcoma viability, CellTiter-Glo luminescence, 48 h; further: potency means the concentration at half of the fitted maximal effect; nearly all actives have a fitted effect of over 40% in size
How it was run: as §2

Chain of Furin (Homo sapiens) (P09958 whole entry, looked up): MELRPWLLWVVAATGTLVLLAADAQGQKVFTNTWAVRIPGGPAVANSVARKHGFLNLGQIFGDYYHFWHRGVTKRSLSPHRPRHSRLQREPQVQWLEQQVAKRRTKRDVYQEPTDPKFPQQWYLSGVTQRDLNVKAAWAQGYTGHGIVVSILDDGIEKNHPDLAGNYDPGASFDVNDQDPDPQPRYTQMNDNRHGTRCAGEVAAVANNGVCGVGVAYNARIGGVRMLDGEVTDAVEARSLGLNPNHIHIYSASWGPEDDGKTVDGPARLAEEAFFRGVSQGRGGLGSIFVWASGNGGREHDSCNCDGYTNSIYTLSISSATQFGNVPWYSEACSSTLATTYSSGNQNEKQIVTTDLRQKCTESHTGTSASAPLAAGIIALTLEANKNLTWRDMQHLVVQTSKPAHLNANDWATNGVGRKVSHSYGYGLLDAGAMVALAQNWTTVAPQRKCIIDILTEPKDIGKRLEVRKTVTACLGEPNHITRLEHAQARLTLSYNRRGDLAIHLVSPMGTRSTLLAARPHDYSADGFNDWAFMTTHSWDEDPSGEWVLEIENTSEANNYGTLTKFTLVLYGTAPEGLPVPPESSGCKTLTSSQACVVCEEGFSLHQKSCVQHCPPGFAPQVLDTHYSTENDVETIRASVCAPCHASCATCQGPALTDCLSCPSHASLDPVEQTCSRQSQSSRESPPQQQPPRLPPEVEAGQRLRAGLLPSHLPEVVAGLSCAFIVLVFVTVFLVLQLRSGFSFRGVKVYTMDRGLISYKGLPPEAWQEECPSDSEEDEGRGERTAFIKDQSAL
T1 sequence (P78324 whole entry, looked up): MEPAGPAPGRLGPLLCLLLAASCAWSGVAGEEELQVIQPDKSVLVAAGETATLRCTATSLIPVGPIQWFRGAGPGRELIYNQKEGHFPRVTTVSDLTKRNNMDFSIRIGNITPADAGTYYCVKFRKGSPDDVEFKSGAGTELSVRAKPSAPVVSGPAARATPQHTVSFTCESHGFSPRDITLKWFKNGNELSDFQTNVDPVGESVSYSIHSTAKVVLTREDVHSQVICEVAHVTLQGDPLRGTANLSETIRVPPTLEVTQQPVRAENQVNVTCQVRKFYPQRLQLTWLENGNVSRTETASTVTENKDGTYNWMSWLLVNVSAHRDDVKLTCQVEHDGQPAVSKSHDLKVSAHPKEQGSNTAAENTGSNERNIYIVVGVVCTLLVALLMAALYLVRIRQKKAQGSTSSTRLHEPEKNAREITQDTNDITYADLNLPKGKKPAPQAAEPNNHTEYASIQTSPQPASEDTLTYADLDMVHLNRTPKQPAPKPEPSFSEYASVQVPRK
T1 sequence (Q08722 whole entry, looked up): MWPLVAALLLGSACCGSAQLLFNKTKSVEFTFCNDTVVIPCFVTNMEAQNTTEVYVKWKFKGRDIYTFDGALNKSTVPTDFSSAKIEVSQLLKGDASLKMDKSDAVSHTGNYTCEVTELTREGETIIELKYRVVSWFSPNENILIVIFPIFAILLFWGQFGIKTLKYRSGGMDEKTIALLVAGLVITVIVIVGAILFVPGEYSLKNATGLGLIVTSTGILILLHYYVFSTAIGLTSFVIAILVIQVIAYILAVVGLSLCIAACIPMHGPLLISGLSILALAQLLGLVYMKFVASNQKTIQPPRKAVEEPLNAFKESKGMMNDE
Chain of Parathyroid hormone/parathyroid hormone-related peptide receptor (Homo sapiens) (Q03431 whole entry, looked up): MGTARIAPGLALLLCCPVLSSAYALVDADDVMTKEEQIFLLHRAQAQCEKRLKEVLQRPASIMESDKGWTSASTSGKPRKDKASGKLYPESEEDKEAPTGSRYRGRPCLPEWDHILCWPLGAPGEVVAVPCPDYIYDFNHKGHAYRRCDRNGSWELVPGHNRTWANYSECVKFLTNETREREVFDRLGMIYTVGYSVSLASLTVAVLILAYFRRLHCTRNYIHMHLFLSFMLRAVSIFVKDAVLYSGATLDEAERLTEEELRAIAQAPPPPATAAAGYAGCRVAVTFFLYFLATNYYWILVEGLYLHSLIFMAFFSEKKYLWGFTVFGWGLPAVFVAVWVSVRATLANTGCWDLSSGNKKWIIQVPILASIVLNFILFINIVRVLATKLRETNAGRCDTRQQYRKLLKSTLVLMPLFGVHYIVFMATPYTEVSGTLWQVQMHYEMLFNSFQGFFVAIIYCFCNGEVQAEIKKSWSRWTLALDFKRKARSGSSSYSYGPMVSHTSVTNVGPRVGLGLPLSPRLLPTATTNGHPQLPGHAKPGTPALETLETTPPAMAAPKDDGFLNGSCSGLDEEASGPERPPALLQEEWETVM
Chain of Atrial natriuretic peptide receptor 1 (Homo sapiens) (P16066 whole entry, looked up): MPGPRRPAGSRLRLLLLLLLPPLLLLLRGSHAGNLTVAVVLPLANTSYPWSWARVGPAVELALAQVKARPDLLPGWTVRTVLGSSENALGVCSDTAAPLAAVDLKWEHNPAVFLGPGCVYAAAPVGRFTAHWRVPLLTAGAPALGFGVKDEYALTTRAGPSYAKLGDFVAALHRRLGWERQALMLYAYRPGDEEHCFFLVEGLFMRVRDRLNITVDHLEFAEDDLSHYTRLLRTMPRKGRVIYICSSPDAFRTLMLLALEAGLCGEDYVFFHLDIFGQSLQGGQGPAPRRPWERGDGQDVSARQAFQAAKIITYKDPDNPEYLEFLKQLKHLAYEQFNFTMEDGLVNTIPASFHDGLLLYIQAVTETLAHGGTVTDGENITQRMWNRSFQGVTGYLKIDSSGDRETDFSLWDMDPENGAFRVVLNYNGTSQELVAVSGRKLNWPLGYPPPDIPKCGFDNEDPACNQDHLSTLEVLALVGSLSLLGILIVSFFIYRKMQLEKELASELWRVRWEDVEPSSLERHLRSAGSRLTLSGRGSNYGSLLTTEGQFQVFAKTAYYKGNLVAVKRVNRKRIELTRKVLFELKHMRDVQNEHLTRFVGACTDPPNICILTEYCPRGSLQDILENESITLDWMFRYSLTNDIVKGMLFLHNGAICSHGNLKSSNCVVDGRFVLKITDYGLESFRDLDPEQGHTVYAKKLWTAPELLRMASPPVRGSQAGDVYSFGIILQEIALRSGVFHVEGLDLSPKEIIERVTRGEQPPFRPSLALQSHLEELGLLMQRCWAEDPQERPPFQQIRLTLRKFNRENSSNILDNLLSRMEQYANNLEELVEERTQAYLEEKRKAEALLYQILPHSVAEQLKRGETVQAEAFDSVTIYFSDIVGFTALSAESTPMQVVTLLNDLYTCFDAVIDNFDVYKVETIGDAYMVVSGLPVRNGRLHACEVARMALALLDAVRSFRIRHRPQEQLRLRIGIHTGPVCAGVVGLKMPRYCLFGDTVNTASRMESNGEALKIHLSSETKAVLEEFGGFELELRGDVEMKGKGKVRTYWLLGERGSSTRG
Chain of Atrial natriuretic peptide receptor 2 (Homo sapiens) (P20594 whole entry, looked up): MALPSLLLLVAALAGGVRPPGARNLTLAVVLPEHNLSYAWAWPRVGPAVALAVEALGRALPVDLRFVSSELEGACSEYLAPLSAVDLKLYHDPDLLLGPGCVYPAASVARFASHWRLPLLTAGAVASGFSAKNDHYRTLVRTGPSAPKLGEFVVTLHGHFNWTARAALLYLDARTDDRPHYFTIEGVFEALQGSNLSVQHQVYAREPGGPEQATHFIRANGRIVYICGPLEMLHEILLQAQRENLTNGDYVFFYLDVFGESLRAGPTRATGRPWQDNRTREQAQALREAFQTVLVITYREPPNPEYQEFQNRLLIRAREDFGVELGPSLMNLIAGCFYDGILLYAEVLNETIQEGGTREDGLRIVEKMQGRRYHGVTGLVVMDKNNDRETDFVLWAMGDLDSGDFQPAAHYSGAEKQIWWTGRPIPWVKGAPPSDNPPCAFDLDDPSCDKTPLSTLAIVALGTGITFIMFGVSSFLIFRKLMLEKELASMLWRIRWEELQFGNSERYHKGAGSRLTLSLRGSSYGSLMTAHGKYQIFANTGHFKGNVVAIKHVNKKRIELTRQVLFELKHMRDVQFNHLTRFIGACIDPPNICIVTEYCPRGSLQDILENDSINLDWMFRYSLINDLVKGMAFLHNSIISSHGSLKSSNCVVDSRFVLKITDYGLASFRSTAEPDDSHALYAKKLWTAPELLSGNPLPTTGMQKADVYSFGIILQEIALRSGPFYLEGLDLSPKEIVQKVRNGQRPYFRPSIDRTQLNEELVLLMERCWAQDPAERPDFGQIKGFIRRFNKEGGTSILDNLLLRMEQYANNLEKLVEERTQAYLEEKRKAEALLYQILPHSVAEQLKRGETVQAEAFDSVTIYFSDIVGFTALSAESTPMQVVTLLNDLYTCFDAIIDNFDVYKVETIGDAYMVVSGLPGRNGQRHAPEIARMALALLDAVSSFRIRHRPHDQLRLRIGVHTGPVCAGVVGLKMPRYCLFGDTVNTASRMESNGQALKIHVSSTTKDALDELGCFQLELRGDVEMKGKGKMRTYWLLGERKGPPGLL

## CN(C)[C@@H]1CCc2[nH]c3ccc(NC(=O)c4ccc(F)cc4)cc3c2C1
[1]
  Potency: inactive

## CCC(CC)Nc1nc(C)c(-c2ccc(OC(F)(F)F)cc2OC)nc1OC
[1]
  Potency: inactive

## O=C(O)c1ccc(S(=O)(=O)N(Cc2ccc(OC(F)(F)F)cc2)c2ncc(C(F)(F)F)cc2Cl)cc1
[2]
  Potency: 49.4 µM (active)
[3]
  Potency: 44.1 µM (active)

## CN(C)c1ccc(NC(=O)NS(=O)(=O)c2ccc(Cl)cc2)cc1
[1]
  Potency: inactive

## N#Cc1ccc(N2N=C3c4ccc(C(=O)O)cc4CC[C@@H]3[C@@H]2C2CCCC2)cc1Cl
Furin (Homo sapiens)
  Potency: inactive
[2]
  Potency: 8.79 µM (active)
[3]
  Potency: 15.6 µM (active)

## O=C(O)c1cccc(-c2ccc(-c3cn(C(=O)N4CCCCC4Cc4ccccc4)nn3)cc2)c1 (stereo not drawn)
[1]
  Potency: inactive
Furin (Homo sapiens)
  Potency: 55.5 µM (active)
[2]
  Potency: 27.8 µM (active)
[3]
  Potency: 31.2 µM (active)

## Oc1cccc(-c2c3nc(c(-c4cccc(O)c4)c4ccc([nH]4)c(-c4cccc(O)c4)c4nc(c(-c5cccc(O)c5)c5ccc2[nH]5)CC4)C=C3)c1
[4]
  Potency: 21.1 µM (active)
[5]
  Potency: 26.6 µM (active)
Furin (Homo sapiens)
  Potency: inactive

## CCCOc1ccc2nc(NC(=O)OC)sc2c1
[1]
  Potency: 5.8 µM (active)

## CCCCCc1ccc(/C=C/C(=O)Nc2cc(Cl)ccc2C(=O)O)cc1
[1]
  Potency: inactive
Furin (Homo sapiens)
  Potency: 39.3 µM (active)
[2]
  Potency: 8.79 µM (active)
[3]
  Potency: 9.87 µM (active)

## O=C(NC[C@H]1CN(c2ccc(N3CCOCC3=O)cc2)C(=O)O1)c1ccc(Cl)s1
[1]
  Potency: inactive

## CC(C)C[C@H](C(=O)O)c1cc(-c2ccc(C(F)(F)F)cc2)cc(-c2ccc(C(F)(F)F)cc2)c1
Furin (Homo sapiens)
  Potency: 17.5 µM (active)
[2]
  Potency: 9.87 µM (active)
[3]
  Potency: 15.6 µM (active)

## CC#C[C@@H](CC(=O)O)c1ccc(OCc2cccc(-c3ccc(C(F)(F)F)cc3)c2)cc1
[1]
  Potency: inactive
Furin (Homo sapiens)
  Potency: 24.1 µM (active)
[2]
  Potency: 12.4 µM (active)
[3]
  Potency: 13.9 µM (active)

## CN[C@H]1CC[C@@H](c2ccc(Cl)c(Cl)c2)c2ccccc21
[6]
  outcome: inactive
[7]
  Potency: 14.7 µM (active)
[8]
  outcome: inactive
[9]
  outcome: inactive
[10]
  outcome: inactive
[11]
  outcome: inactive
[4]
  Potency: 23.7 µM (active)
[12]
  Potency: 23.7 µM (active)
[13]
  Potency: 10.9 µM (active)
[14]
  Potency: 21.9 µM (active)
[15]
  Potency: 23.7 µM (active)
[16]
  Potency: 15.5 µM (active)

## C=CC(=O)Nc1cc(-n2c(=O)ccc3cnc4ccc(-c5ccc(NS(C)(=O)=O)cc5)cc4c32)ccc1C
[1]
  Potency: inactive

## CC(O)(C(=O)O)C1CCC2(C)C1CCC1(C)C2CCC2C3(C)CCC(O)C(C)(COC4OC(CO)C(O)C(O)C4O)C3CCC21C (stereo not drawn)
[1]
  Potency: inactive
Furin (Homo sapiens)
  Potency: inactive
[2]
  Potency: inactive

## CC(O)C(C)n1ncn(-c2ccc(N3CCN(c4ccc(OCC5COC(Cn6cncn6)(c6ccc(Cl)cc6Cl)O5)cc4)CC3)cc2)c1=O (stereo not drawn)
[1]
  Potency: 14.6 µM (active)

## Cc1c(O)cc2c(c1C)O[C@](C)(CCC[C@H](C)CCC[C@H](C)CCCC(C)C)CC2
[1]
  Potency: inactive

## O=C(Nc1ccc(-c2ccc(Cl)c(Cl)c2)cc1)C1=C(O)c2ccccc2S(=O)(=O)N1
[1]
  Potency: inactive
Furin (Homo sapiens)
  Potency: inactive
[2]
  Potency: 49.4 µM (active)
[3]
  Potency: 44.1 µM (active)

## CC(C)NC(=O)COc1cccc(-c2nc(Nc3ccc4[nH]ncc4c3)c3ccccc3n2)c1
[1]
  Potency: 8.2 µM (active)

## COc1ccc(-c2ccccc2)cc1NS(=O)(=O)c1cc(Cl)cc(Cl)c1O
[1]
  Potency: inactive
Furin (Homo sapiens)
  Potency: 30.4 µM (active)
[2]
  Potency: 7.64 µM (active)

## Cc1noc(-c2ccc(-c3ccc(CC(=O)O)cc3)cc2)c1NC(=O)O[C@H](C)c1ccccc1Cl
[1]
  Potency: inactive
Furin (Homo sapiens)
  Potency: 69.8 µM (active)
[2]
  Potency: 44.1 µM (active)
[3]
  Potency: 31.2 µM (active)
